Source: PubChem BioAssay
Activity calls are given as the source filed them.

Key:
[1] = binders of probe aFSTL3 on microarray, primary screen, stem cell growth factor project, biochemical, small-molecule microarray, fluorescence 635/667 (AID 1064); settings: higher = more signal;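 note: measures binding of the biotinylated anti-FSTL3 antibody to printed compounds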
[2] = binders from COS7 lysate, DM2A8 probe, primary screen, torsin A project, cell lysate, small-molecule microarray, fluorescence 635/667 (AID 1065); settings: higher = more signal, COS7 lysate expressing mutant human TOR1A
[3] = binders of probe aFGF2 on microarray, primary screen, stem cell growth factor project, biochemical, small-molecule microarray, fluorescence 635/667 (AID 1067); settings: higher = more signal;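 note: measures binding of biotinylated aFGF2 protein to printed compounds on slides; z-score merges feature fluorescence and signal-to-noise across triplicate slides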
[4] = binders of probe aFGF10 on microarray, primary screen, stem cell growth factor project, biochemical, small-molecule microarray, fluorescence 635/667 (AID 1071); settings: higher = more signal;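 note: score merges 667 nm spot intensity and signal to noise from triplicate slides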
[5] = target: Neurogenic locus notch homolog protein 2 (Homo sapiens) (UniProt Q04721); test: Notch2 binders on small-molecule microarrays, primary screen, biochemical, small-molecule microarray, 635 nm fluorescence, stem cell growth factors (AID 1073); settings: Notch2 binding, higher = more signal
[6] = target: Pro-neuregulin-1, membrane-bound isoform (Homo sapiens) (UniProt Q02297); test: NRG1 binders on small-molecule microarrays, primary screen, psychiatric disease protein project, biochemical, small-molecule microarray, fluorescence 635/667 (AID 1075); settings: NRG1 binding, 635 nm fluorescence, higher = more signal;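 note: score combines 667 nm spot fluorescence with signal to noise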
[7] = test system: Neuregulin-1 EGF-like domain; test: binders of neuregulin-1 EGF-like domain, primary screen, biochemical, small-molecule microarray, 635 nm fluorescence (AID 1081); settings: small-molecule microarray binding, higher = more signal;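 note: binding of the protein to compounds printed on small-molecule microarray slides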
[8] = FRG1 promoter luciferase signal modulators, primary screen, FRG1 inhibition for FSHD, cell-based, C2C12 myotubes, firefly/Renilla luciferase, luminescence (AID 1084); settings: higher = more signal, called active from +8 up or from −8 down
[9] = binders of probe aFST on microarray, primary screen, stem cell growth factor project, biochemical, small-molecule microarray, fluorescence 635/667 (AID 1086); settings: higher = more signal;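 note: score merges 667 nm fluorescence with signal-to-noise of each printed compound spot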
[10] = binders of probe aHhip on microarray, primary screen, stem cell growth factor project, biochemical, small-molecule microarray, fluorescence 635/667 (AID 1087); settings: higher = more signal;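 note: score merges spot fluorescence at 667nm with spot signal to noise ratio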
[11] = test system: PRMT1 (protein arginine N-methyltransferase 1); test: PRMT1 binders on small-molecule microarrays, primary screen, biochemical, small-molecule microarray, 635 nm fluorescence (AID 1088); settings: small-molecule microarray binding, higher = more signal;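 note: binding of Prmt1 protein to compounds spotted on small-molecule microarray slides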
[12] = yeast growth modulation, basal conditions, primary screen, YJM789 clinical isolate, OD600, 24 h (AID 1089);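 note: growth of clinical yeast isolate S. cerevisiae YJM 789 seeded 1000 cells per well; test concentration not given here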; settings: S. cerevisiae YJM789 growth, higher = more signal, called active from +8 up or from −8 down
[13] = fission yeast growth modulation, primary screen, strain 972, OD600, 24 h, no modulator (AID 1090);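 note: basal condition with compound alone and no growth modifier present; test concentration not given here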; settings: S. pombe 972 growth, higher = more signal, called active from +8 up or from −8 down
[14] = S. cerevisiae growth modulation with rapamycin, primary screen, strain BY4716, OD600, 96 h (AID 1091); settings: higher = more signal, called active from +8 up or from −8 down; note: test concentration not given here
[15] = target: Torsin-1A-interacting protein 2 (Homo sapiens) (UniProt Q8NFQ8); test: LULL1 binders on small-molecule microarray, primary screen, cell lysate, human LULL1 lysate, 635/667 nm fluorescence (AID 1092); settings: hLULL1 lysate binding, 635 nm fluorescence, higher = more signal;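 note: probe is lysate of COS7 cells overexpressing human LULL1; score merges per-feature 667 nm fluorescence with signal-to-noise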
[16] = E. coli growth modulation, two-sided OD650, primary screen, E. coli filamentation project, strain DRC41, 24 h (AID 1093); settings: OD650, 24 h, higher = more signal, called active from +8 up or from −8 down;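 note: MC1000 strain lacking acrAB efflux and sulA so SOS filamentation is blocked; test concentration not given here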
[17] = small-molecule microarray binders of probe aLefty2, primary screen, biochemical, biotinylated probe, 635/667 nm fluorescence (AID 1094); settings: higher = more signal;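 note: score merges spot fluorescence near 667 nm with spot signal-to-noise ratio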
[18] = test system: Noggin (protein binding on small-molecule microarray); test: Noggin binders on small-molecule microarray, primary screen, biochemical, 635/667 nm fluorescence (AID 1095); settings: 635 nm fluorescence, higher = more signal;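 note: score merges 667 nm feature fluorescence with signal to noise over triplicate slides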
[19] = target: Neurogenic locus notch homolog protein 3 (Homo sapiens) (UniProt Q9UM47); test: NOTCH3 binders on small-molecule microarray, primary screen, biochemical, 635/667 nm fluorescence (AID 1096); settings: NOTCH3 binding, 635 nm fluorescence, higher = more signal
[20] = small-molecule microarray binders of probe aEGFR, primary screen, biochemical, biotinylated probe, 635/667 nm fluorescence (AID 1097); settings: higher = more signal;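 note: probe is a biotinylated anti-EGFR antibody binding compounds printed on slides; score combines fluorescence near 667 nm and signal to noise of each spot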

Chain of Pro-neuregulin-1, membrane-bound isoform (Homo sapiens) (Q02297 whole entry, looked up, the tested form may be a part, canonical isoform): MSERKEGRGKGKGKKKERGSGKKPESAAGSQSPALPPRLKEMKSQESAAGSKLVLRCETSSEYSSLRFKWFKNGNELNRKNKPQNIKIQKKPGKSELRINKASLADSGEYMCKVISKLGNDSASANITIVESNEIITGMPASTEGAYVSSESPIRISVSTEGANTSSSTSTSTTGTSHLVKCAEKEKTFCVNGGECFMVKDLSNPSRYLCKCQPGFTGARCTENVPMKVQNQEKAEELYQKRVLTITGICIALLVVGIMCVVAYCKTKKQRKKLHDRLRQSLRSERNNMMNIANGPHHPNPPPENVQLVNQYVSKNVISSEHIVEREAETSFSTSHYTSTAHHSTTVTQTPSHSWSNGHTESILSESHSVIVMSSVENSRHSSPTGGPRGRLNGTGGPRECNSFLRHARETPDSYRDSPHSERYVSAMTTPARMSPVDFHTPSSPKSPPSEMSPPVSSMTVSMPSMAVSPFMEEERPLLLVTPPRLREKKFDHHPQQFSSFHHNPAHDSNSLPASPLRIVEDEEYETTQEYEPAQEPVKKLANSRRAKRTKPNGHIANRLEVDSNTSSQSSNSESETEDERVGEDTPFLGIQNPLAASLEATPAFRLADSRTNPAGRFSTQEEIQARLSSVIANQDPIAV
Chain of Neurogenic locus notch homolog protein 3 (Homo sapiens) (Q9UM47 whole entry, looked up): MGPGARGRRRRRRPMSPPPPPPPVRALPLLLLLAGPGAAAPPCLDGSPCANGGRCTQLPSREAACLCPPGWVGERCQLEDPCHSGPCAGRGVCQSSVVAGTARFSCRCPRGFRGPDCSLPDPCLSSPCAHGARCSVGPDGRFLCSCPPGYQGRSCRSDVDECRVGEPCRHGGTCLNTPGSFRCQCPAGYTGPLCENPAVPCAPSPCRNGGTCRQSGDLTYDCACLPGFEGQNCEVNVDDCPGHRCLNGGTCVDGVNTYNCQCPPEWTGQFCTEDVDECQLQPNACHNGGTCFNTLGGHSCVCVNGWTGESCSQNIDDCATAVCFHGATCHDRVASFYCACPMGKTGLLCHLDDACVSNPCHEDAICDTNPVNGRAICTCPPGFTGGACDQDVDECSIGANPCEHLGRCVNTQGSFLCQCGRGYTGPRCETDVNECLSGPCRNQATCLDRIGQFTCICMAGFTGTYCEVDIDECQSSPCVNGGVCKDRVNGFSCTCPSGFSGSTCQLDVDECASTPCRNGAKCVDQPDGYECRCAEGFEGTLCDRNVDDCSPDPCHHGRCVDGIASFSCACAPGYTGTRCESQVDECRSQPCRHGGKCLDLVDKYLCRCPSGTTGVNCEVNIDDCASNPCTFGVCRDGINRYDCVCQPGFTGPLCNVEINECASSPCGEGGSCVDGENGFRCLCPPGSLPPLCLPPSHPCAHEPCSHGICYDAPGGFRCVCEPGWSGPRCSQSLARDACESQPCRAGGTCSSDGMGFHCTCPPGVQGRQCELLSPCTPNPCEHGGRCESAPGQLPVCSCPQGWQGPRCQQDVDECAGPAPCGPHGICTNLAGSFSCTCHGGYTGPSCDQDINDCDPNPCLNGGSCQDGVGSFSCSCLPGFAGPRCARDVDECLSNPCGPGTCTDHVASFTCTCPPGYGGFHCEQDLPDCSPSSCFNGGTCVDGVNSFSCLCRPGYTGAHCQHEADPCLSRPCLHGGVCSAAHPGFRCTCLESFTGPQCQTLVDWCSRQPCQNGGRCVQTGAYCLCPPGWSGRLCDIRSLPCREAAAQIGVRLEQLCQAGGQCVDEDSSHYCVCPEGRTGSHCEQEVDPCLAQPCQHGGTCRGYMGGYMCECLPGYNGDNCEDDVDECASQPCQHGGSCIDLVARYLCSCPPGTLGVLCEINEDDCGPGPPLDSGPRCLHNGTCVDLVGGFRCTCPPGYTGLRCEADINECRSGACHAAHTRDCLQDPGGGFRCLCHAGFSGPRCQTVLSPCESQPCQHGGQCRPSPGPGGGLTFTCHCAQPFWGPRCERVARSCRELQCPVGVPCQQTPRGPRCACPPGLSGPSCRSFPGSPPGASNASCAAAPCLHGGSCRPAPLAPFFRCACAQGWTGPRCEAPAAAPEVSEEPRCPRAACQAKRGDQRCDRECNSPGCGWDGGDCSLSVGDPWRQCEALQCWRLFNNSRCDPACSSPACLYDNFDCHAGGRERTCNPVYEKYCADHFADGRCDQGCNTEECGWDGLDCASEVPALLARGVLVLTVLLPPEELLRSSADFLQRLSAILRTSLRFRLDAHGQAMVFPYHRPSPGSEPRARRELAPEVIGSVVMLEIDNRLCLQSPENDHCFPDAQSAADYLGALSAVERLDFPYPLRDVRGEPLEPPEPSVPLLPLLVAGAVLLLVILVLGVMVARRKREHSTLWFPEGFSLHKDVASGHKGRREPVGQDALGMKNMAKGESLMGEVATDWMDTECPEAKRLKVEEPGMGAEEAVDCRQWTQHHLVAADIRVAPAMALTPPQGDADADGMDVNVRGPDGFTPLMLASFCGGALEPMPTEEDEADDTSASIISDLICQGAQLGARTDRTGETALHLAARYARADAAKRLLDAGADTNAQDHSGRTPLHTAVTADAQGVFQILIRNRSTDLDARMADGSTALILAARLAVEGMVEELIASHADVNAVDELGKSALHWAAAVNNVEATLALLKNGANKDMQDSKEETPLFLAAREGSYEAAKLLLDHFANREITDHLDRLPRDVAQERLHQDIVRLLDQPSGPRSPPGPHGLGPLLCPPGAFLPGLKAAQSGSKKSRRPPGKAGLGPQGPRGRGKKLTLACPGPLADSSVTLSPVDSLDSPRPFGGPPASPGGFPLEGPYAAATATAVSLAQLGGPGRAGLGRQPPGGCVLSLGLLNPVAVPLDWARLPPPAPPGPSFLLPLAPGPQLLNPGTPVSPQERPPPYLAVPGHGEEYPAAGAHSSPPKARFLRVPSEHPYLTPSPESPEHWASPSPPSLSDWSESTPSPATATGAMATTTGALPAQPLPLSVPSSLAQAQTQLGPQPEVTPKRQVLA
Chain of Torsin-1A-interacting protein 2 (Homo sapiens) (Q8NFQ8 whole entry, looked up): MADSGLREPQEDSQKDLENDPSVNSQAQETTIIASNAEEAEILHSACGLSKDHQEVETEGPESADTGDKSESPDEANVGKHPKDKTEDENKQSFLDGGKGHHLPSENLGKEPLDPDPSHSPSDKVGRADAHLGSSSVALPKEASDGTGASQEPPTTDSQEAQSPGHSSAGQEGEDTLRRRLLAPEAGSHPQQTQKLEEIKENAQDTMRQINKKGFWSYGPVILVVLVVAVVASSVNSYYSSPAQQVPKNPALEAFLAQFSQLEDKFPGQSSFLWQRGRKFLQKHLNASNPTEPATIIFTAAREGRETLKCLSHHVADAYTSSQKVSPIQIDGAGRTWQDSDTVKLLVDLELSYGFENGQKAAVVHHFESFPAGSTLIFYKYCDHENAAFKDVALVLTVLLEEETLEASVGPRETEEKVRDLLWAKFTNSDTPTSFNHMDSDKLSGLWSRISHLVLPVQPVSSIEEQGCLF

SMILES	composite z-score [1]	composite z-score [2]	composite z-score [3]	composite z-score [4]	composite z-score [5]	composite z-score [6]	composite z-score [7]	z-score [8]	composite z-score [9]	composite z-score [10]	composite z-score [11]	z-score [12]	z-score [13]	z-score [14]	composite z-score [15]	z-score [16]	composite z-score [17]	composite z-score [18]	composite z-score [19]	composite z-score [20]
COCCOC(=O)N1C(=O)[C@@]2(c3cc(C#CC4=CCCCC4)ccc31)[C@H](c1ccccc1OCCO)N1[C@H](c3ccccc3)[C@H](c3ccccc3)OC(=O)[C@H]1[C@@H]2C(=O)NC[C@H](O)c1ccccc1	-0.223	0.123	-0.0817	0.345	1.07	0.298	1.23	0.204 (inactive)	0.635	0.115	1.54	1.01 (inactive)	0.785 (inactive)	3.28 (inactive)	2.54	-0.314 (inactive)	-0.0671	1.45	1.07	-0.0476
COC(=O)[C@@]1(Cc2ccc(OC)cc2)[C@H]2c3cc(C(=O)N4CCCC4)n(CCO)c3C[C@H]2CN1C(=O)c1ccccc1	0.0734	-0.562	0.418	1.18	1.55	1.77	0.764	1.45 (inactive)	0.691	0.34	0.738	0.663 (inactive)	0.544 (inactive)	-0.289 (inactive)	4.02	-1.41 (inactive)	0.159	-0.0367	0.552	0.212
O=C1C[C@]2(c3ccc([N+](=O)[O-])cc3)C(=O)N(C3CC3)c3cc(CO)ccc3[C@H]2N1CC12CC3CC(CC(C3)C1)C2	-0.224	-0.622	-0.0825	-0.0253	-0.562	-0.0609	-0.5	-0.0608 (inactive)	0.0196	-0.258	0.739	-0.263 (inactive)	0.436 (inactive)	-0.574 (inactive)	1.87	-1.29 (inactive)	-0.171	-1.02	-0.466	-0.228
O=C1O[C@@H](c2ccccc2)[C@@H](c2ccccc2)N2[C@@H](c3ccc(OCCO)cc3)[C@]3(C(=O)Nc4ccc(C#CC5=CCCCC5)cc43)[C@@H](C(=O)NC[C@H](O)c3ccccc3)[C@H]12	-0.94	0.297	-0.0384	0.6	1.48	0.655	1.13	2.03 (inactive)	0.126	-0.142	1.36	1.99 (inactive)	2.17 (inactive)	4.09 (inactive)	2.46	-0.749 (inactive)	-0.0696	1.51	1.02	-0.246
COCCOC(=O)N1C(=O)[C@@]2(c3cc(C#CC4=CCCCC4)ccc31)[C@H](C(=O)Nc1nc3ccccc3s1)[C@H]1C(=O)O[C@H](c3ccccc3)[C@H](c3ccccc3)N1[C@@H]2c1ccc(O)cc1	-0.528	1.39	0.0156	0.176	0.992	1.15	1.03	0.0402 (inactive)	1.13	0.103	1.55	0.128 (inactive)	-0.663 (inactive)	0.364 (inactive)	2.38	0.0627 (inactive)	-0.0823	1.21	1.07	-0.0975
